Wnt bcat act: activators of Wnt/beta-catenin signaling; Wnt/beta-catenin reporter cell assay, activator, plate reader; activation, % at 9.35 µM; 300,000 tested, 1.2% active; in the data active = activation above about 30%, passing the limit was not always enough;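 also: 0% = neutral control wells and 100% = positive control wells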
MITF act: activators of MITF-driven TRPM1 promoter activity in SK-MEL-5 cells; SK-MEL-5 TRPM1-promoter luciferase, 24 h; % of positive control, neutral wells = 0; activation, % at 12.5 µM; 300,000 tested, 0.75% active;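 active = mean activation of at least 80% with every replicate also reaching 80%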;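 also: 0% = neutral control wells and 100% = parthenolide positive control wells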
DYRK1A inh: inhibitors of rat Dyrk1A kinase; inhibition, % at 12.5 µM; Q63470; 310,000 tested, 0.43% active; ADP-Glo luminescence, NFATc1 peptide;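 also: plate controls were vehicle with enzyme for no effect and no enzyme for full effect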
miR-122 sensor: blocks miR-122 activity in Huh7 sensor cells; 340,000 tested, 0.3% active; Huh7 miR-122 Renilla luciferase sensor, 48 h; neutral wells = 0, positive control = 100; activation (reporter increase), % at 12.5 µM;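 active = mean replicate activation score at least 90 and every replicate individually at or above 90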;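 also: higher luciferase means less miR-122 activity so hits act as miR-122 inhibitors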
GSIS activator: primary screen for activators of insulin secretion dependent on glucose, INS-1E cells, GLuc reporter luminescence | activation, % at 16.6 µM | AID 743287 | 370,000 tested, 0.61% active | INS-1E GLuc reporter insulin secretion, 2-3 h;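 active = lowest replicate activation of at least 40%, so every replicate reaches that level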;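 also: 0% = median of neutral control wells and 100% = median of IBMX positive control wells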
NSD2 HMT inh: blocks human histone methyltransferase NSD2 | NSD2 peptide methylation, AlphaScreen, 120 min | inhibition, % at 12.5 µM | 310,000 tested, 0.54% active | AID 743445
Target sequence (O96028 whole entry, looked up): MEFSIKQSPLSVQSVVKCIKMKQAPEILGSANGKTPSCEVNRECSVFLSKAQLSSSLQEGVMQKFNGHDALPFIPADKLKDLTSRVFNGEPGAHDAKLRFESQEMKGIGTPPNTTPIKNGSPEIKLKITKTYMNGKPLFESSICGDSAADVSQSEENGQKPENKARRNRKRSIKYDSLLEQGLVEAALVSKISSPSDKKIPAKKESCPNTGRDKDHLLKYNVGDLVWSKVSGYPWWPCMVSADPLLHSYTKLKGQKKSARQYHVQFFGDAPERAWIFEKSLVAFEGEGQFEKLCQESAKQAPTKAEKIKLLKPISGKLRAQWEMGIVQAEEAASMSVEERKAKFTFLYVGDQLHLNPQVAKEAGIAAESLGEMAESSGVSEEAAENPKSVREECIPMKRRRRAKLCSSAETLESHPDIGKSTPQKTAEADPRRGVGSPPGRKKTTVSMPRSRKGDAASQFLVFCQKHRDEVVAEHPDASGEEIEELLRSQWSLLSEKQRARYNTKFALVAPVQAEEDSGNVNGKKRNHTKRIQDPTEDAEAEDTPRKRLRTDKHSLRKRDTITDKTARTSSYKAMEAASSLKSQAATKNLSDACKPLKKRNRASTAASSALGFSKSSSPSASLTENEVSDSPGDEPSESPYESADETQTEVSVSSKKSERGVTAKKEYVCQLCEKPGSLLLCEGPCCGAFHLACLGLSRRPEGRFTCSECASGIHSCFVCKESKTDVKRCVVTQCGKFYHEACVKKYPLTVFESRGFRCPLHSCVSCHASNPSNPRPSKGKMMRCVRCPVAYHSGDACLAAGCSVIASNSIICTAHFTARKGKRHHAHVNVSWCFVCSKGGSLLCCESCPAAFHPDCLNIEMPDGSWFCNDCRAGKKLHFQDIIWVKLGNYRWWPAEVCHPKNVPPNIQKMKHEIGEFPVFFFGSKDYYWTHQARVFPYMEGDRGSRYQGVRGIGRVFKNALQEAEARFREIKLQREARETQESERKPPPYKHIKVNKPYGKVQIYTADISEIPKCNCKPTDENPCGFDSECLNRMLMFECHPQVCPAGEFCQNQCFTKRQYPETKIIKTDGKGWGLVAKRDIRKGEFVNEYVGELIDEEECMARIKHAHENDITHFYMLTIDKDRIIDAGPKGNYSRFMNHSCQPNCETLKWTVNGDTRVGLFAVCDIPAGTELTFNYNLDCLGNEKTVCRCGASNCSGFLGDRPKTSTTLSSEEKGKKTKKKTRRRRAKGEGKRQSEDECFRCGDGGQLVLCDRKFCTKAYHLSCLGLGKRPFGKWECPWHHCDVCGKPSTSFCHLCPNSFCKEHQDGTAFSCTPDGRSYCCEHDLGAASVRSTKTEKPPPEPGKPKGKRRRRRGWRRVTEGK
* marks the source's active call; other numbers are inactive results; . = no result given; [ ] = dose if it differs, or a comment. Compounds with a hit are over-represented: about 2.4% of the library has one in this group of screens. Rule as the data show it, unless noted: active = inhibition above about 50%; inactive = the rest.

SMILES	Wnt bcat act	MITF act	DYRK1A inh	miR-122 sensor	GSIS activator	NSD2 HMT inh
CCN(CCCn1c(=S)[nH]c2ncccc2c1=O)c1ccccc1	.	-9.7	13.2	-0.2	.	1.7
CN(C)C(=O)c1ccc(-c2ccc3c(c2)[C@@H]2[C@@H](CCN2C(=O)c2ccccn2)[C@H](CO)N3)cc1	.	.	.	-0.4[16.7 µM]	1.7	.
Cc1nn(-c2ccccc2)c(N)c1Sc1cccc([N+](=O)[O-])c1	1.6	7.2	-18.4	-1.8	-18.1	4.2
O=C(CSc1nc2ccccc2[nH]1)c1ccc2c(c1)OCO2	54.4*	.	16.4	-3.8	.	0.4
Fc1ccc(CNCc2ccccc2Cl)cc1	34.0*	17.3	.	.	-0.7	-3.9
Clc1ccccc1-c1ncc2ccccn12	35.9*	2.8	9.6	.	17.8	3.2
CCN(Cc1ccccc1)S(=O)(=O)c1ccc(C(=O)Nc2nnc(C)o2)cc1	0.1	-10.4	7.8	4.1	53.8*	0.3
CCOC(=O)c1c(C)[nH]c(C(=O)OCc2ccccc2)c1C	43.0*	92.3*	-8.0	-7.5	11.0	1.1
Cc1cc(-c2nc(-c3ccc(C(C)(C)C)cc3)no2)no1	2.6	100.3*	-3.6	.	5.4	-0.5
COCCNCC(=O)N1c2ccccc2Sc2ccccc21	48.3*	.	-2.1	6.0	2.8	-2.7
O=[N+]([O-])c1ccc(N2CCCCC2)cc1N1CCOCC1	-1.4	4.2	-6.1	.	45.3*	6.2
CN1[C@@H]2Cn3c(ccc(-c4ccc(F)cc4)c3=O)[C@H]1[C@@H](C(=O)NC1CCC1)[C@@H]2CO	.	.	.	.	7.5	.
CCS(=O)(=O)N1Cc2ccccc2CC1C(=O)Nc1cccc(OC)c1 (stereo not drawn)	15.3	19.3	4.2	.	-20.4	2.8
CNC(=O)C[C@H]1CC[C@@H]2[C@@H](COc3ccc(NC(=O)Nc4cccc(Cl)c4)cc3C(=O)N2C)O1	.	.	.	1.1[16.7 µM]	-17.9	.
C[C@@H]1CC=CC[C@H](c2ccc3c(c2)OCO3)NC(=O)[C@@H](Cc2ccccc2)N(C)C(=O)c2ccccc2O1 (mixture of isomers)	.	.	.	.	-42.7	.
CN(CC(=O)Nc1cccc(F)c1)C(=O)CCNC(=O)c1ccco1	48.9*	0.0	3.9	.	7.8	27.3
CCCC(=O)Nc1c(C(=O)OCC)oc2ccccc12	-0.4	10.8	3.5	1.4	41.0*	0.5
O=C(NC1CC1)c1sc2cc(Cl)ccc2c1Cl	14.1	110.6*	3.1	.	-2.2	1.0
COc1ccc(S(=O)(=O)N2C[C@H](O)COC[C@H]3O[C@@H](CC(=O)NCCN4CCCCC4)CC[C@@H]32)cc1	.	.	.	0.6[16.7 µM]	11.9	.
Cc1[nH]c2ccccc2c1C(=O)C(C)OC(=O)c1ccc([N+](=O)[O-])o1 (stereo not drawn)	-2.3	-46.4	.	8.0	-20.6	26.5
CCn1c(O)c(N=Nc2ccc3ccccc3n2)c2ccccc21	-1.3	116.4*	.	.	2.9	4.0
C[C@H](CO)N1C[C@H](C)[C@@H](CN(C)C(=O)N[C@H](C)c2ccccc2)OCc2ccccc2-c2ccccc2C1=O	.	.	.	.	13.2	.
C[C@H](CO)N1C[C@H](C)[C@@H](CN(C)C(=O)CN(C)C)Oc2cc(Br)ccc2S1(=O)=O	.	.	.	3.6[16.7 µM]	3.5	.
CC(C)(O)C#Cc1ccc(C(=O)Nc2ccc3c(c2)OCO3)s1	30.9*	46.8	1.3	1.3	3.7	-0.6
Clc1cccc(-c2ccc(-c3nc4ccccn4c3NCc3ccccc3)cc2)c1	31.2*	18.6	12.5	-10.9	.	.
SMILES	Wnt bcat act	MITF act	DYRK1A inh	miR-122 sensor	GSIS activator	NSD2 HMT inh
COc1ccc(CN(C)C[C@@H]2Oc3c(NS(=O)(=O)c4ccc(F)cc4)cccc3C(=O)N([C@@H](C)CO)C[C@H]2C)cc1	.	.	.	-4.9[16.7 µM]	8.2	.
NNc1ncnc2scc(-c3ccc(Cl)cc3)c12	-1.7	-7.2	2.0	-4.0	8.2	-2.5
O=C(NC1CCCC1)c1cc(-c2cccc(Cl)c2)on1	25.4	127.1*	-5.6	6.8	-5.4	-5.0
Cc1ccc(NC(=O)c2ccc(OC(=O)CCN3C(=O)c4ccccc4C3=O)cc2)cc1	45.8*	49.2	3.5	-0.9	.	4.5
COc1ccc(/C(C)=N/Nc2nncc3ccccc23)cc1	36.9*	108.8*	-6.1	.	38.0	1.4
CC(C)c1nnc(NC(=O)c2ccc3c(c2)OCO3)s1	1.1	5.8	-7.2	.	37.4	-3.6

Screens deposited in PubChem BioAssay by Broad Institute.
